Experimental data: PubChem BioAssay (EPA / NIEHS)
Records with an inconclusive call do not appear. Calls of active or inactive are those of the source. How the source made its calls: active means hit-call score of the fitted dose curve at least 0.9, where 1 is the maximum; inconclusive means response in the unintended direction; inactive means score below 0.9.

Test: Tanguay_ZF_120hpf_AXIS_legacy: (Legacy) Oregon State University Tanguay Lab 120 Hour Post-fertilization zebrafish Assay for Body Axis Malformation (AID 2283635);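 on AC50: potency for an increased fraction of larvae scored with body axis malformation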
Description: Tanguay_ZF_120hpf_legacy is a whole embryo, multiplexed endpoint assay using zebrafish larvae exposed for 120 hours post fertilization on a 96-well plate.Tanguay_ZF_120hpf_AXIS_legacy is one of one assay component(s) measured or calculated from the Tanguay_ZF_120hpf_legacy assay. It is designed to make measurements of zebrafish development as detected with brightfield microscopy of developing zebrafish embryos.Data from the assay component Tanguay_ZF_120hpf_AXIS_legacy was analyzed into 1 assay endpoints. This assay endpoint, Tanguay_ZF_120hpf_AXIS_legacy, was analyzed in the positive analysis fitting direction relative to DMSO as the negative control and baseline of activity. Using a type of morphology reporter, gain-of-signal activity can be used to understand changes in developmentals as they relate to the whole embryo. To generalize the intended target to other relatable targets, this assay endpoint is annotated to the zebrafish development intended target family, where the subfamily is body axis morphogenesis.
Zebrafish husbandry: Tropical 5D wild-type adult zebrafish were housed in at an approximate density of 1000 per 100 gallon tank at the Sinnhuber Aquatic Research Laboratory, Oregon State University, Corvallis, OR. Each tank was kept at standard laboratory conditions of 28C on a 14-h light/10-h dark photoperiod in fish water consisting of reverse osmosis water supplemented with a commercially available salt (Instant Ocean). Spawning funnels were placed into the tanks the night prior, and embryos were collected and staged. To increase bioavailability, the chorion was enzymatically removed using pronase (63.6mg/ml, >/= 3.5U/mg, Sigma-Aldrich: P5147) at 4 hours post fertilization (hpf) using a custom automated dechorionator.Chemical exposures: Six hpf dechorionated embryos were placed 1 embryo per well in a 96-well plate prefilled with 90 ul of EM using automated embryo placement systems (AEPS). Ten microliters of each row of dilution plate 2 was added to 2 exposure plates. The final DMSO concentration used was 0.64% (vol/vol). Thirty-two embryos were also exposed to 5uM trimethyltin chloride (positive control). Plates were sealed to prevent evaporation and foil covered to reduce light exposure and kept in a 28C incubator. Embryos were statically exposed until 120 hpf. At 24 hpf, embryos were assessed for photomotor response using a custom photomotor response analysis tool (PRAT) and for developmental toxicity endpoints (MO24: mortality at 24 hpf, DP: developmental progression, SM: spontaneous movement, and NC: notochord distortion). At 120 hpf, locomotor activity was measured using Viewpoint Zebralab and assessed for 18 endpoints. Zebrafish acquisition and analysis program (ZAAP), a custom program designed to inventory, acquire, and manage zebrafish data, was used to collect developmental endpoints as either present or absent (i.e., binary responses were recorded). If mortality occurred for an embryo (at either 24 or 120 hpf), the non-mortality endpoints were not measured.

SMILES	outcome	AC50
CCC1(c2ccccc2)C(=O)N=C(O)NC1=O (stereo unspecified)	inactive	–
CCOP(=S)(OCC)SCSCC	inactive	–
c1ccc2c(c1)Nc1ccccc1S2	inactive	–
ClC1=C(Cl)C2(Cl)C3C(Cl)C(Cl)CC3C1(Cl)C2(Cl)Cl (stereo unspecified)	inactive	–
CCOP(=S)(Oc1ccc([N+](=O)[O-])cc1)c1ccccc1 (stereo unspecified)	inactive	–
CCOC(=O)c1ccccc1C(=O)OCC	inactive	–
O=P(Oc1ccccc1)(Oc1ccccc1)Oc1ccccc1	inactive	–
Cc1cccc(N)c1	inactive	–
CC(C)(C)c1ccc(O)cc1	inactive	–
Nc1ccc(Cl)cc1	inactive	–
c1cc2c3c(cccc3c1)CC2	inactive	–
Cc1ccc(O)cc1C	inactive	–
ClC(Cl)(Cl)c1ccccc1	inactive	–
Nc1ccc2ccccc2c1	–	33.4 µM (active)
CC(Cc1ccc(OCC(=O)O)cc1)NCC(O)c1csc(C(F)(F)F)n1 (stereo unspecified)	inactive	–
CCCCCCCc1ccc(O)cc1	inactive	–
c1ccc(OP(Oc2ccccc2)Oc2ccccc2)cc1	inactive	–
COCCOCCO	inactive	–

SMILES	outcome	AC50
OCC1CO1 (stereo unspecified)	inactive	–
CC(Cl)(Cl)C(=O)O	inactive	–
CC(C)(C)OOC(C)(C)C	inactive	–
Cc1ccc([N+](=O)[O-])cc1C	inactive	–
CCCCN(CCCC)SN(C)C(=O)Oc1cccc2c1OC(C)(C)C2	inactive	–
CSC(C)(C)C=NO	inactive	–
O=C(O)C1C(C(=O)O)C2(Cl)C(Cl)=C(Cl)C1(Cl)C2(Cl)Cl (stereo unspecified)	inactive	–
O=P1(N(CCCl)CCCl)NCCCO1 (stereo unspecified)	inactive	–
CCOS(=O)(=O)OCC	inactive	–
O=[N+]([O-])c1ccccc1	inactive	–
CCC(C)(C)c1ccc(O)cc1	–	19 µM (active)
CCCCN(CCCC)N=O	inactive	–
O=C(O)C(Cl)Cl	inactive	–
CCCCc1ccccc1	inactive	–
O=[N+]([O-])c1ccc(Cl)c(Cl)c1	inactive	–
ClC(Cl)c1ccccc1	inactive	–
[N-]=[N+]=[N-]	inactive	–
Cc1ccc(N)cc1N	inactive	–
